These results are taken from PubChem BioAssay AID720565 (National Center for Advancing Translational Sciences (NCATS), 2013).

The structures appear in SMILES notation. Several values for one entry are separate records, joined by “and”; a condition that tells them apart may be missing. Equal values may be shown once. Inconclusive results are not listed. Activity calls are given as the source filed them. The call rests on the fitted dose curve; in most records, active means well fitted activation curve with a large enough effect; inconclusive means small, poorly fitted or top-dose-only effect; inactive means no such curve, though single readings can be large or run the other way.
Potency means the concentration at half of the fitted maximal effect.

This assay is described as follows: qHTS for small molecules that induce genotoxicity in ELG1 expressing cells: Confirmatory Assay for Cherry-picked Compounds. Further: nearly all actives have a fitted effect of over 35% in size. On activation: % of control where 0% means no effect. As to conditions: ELG1-luciferase reporter cells, luminescence, 16 h; series mostly up to 46.1 µM; activation: at the top concentration. Summed up: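 Cells carrying the ELG1-luciferase reporter were exposed to compound for 16 hr at 37 C, 5% CO2, at 2,000 cells per well. Rise in luciferase activity, read with ONE-Glo after 30 min at room temperature, indicates genotoxic stress.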
(Quantitative high-throughput screening tests each substance at several concentrations.)
With `O=c1c2ccccc2oc2c1oc1ccccc12`, the Potency was 14.1 µM (active).
Consider `O=C(OCC(=O)N1CCc2ccccc2C1)c1c(F)cccc1Cl`, for which the Potency is 9.96 µM (active).
In the case of `COc1ccc2cc(C[C@@H]3CC[C@@H](CO)O3)ccc2c1`, the Potency is 12.5 µM (active).
On to `C(=C\c1ccc2ccccc2n1)/c1cccnc1`, for which the Potency is 0.25 µM (active).
Turning to `O=C(Nn1c(SCc2ccc([N+](=O)[O-])cc2)nc2ccccc2c1=O)c1ccc(F)cc1`, the Potency was 5 µM (active).
Consider `Cc1cc2ncc(-c3ccccc3)nc2cc1C`, for which the Potency is 1.41 µM (active).
As for `Cn1c2ccccc2c(=O)c2cc(NCCCN3CCOCC3)ccc21`, the Potency was 17.7 µM (active).
For the compound `Cc1ccc(-c2nnc(SCC(=O)Nc3ccccc3F)o2)cc1`, the Potency was 115 nM (active) and 88.9 nM (active).
With `C=C1C(c2ccc(C)cc2)=CCc2cc(C)cc(C)c21`, the Potency was 5 µM (active).
Take `O=C1CCN(Cc2ccccc2)C=C1c1ccc2ccccc2c1`: the Potency was 14.1 µM (active).
As to `CC(=O)Nc1ccc(SCC(=O)c2cc(C)n(Cc3cccs3)c2C)cc1`, the Potency is 1.12 µM (active).
With `Cc1cc(C(=O)Nc2ccc(Br)cn2)sc1C`, the Potency is 2.5 µM (active).
As to `O=C(Nc1ccccn1)c1sc2ccccc2c1Cl`, the Potency was 0.223 µM (active).
On to `O=c1c2ccccc2oc2ccc(-c3ccc4cc[nH]c4c3)cc12`, for which the Potency is 1.26 µM (active).
Still for that read-out and setting: the same measure for `CC(=O)NC12CC3CC(C1)CC(C(=O)OCC(=O)c1cc(C)n(C)c1C)(C3)C2`: 2.81 µM (active).
As to `c1ccc(-c2cc3cc4c(cc3cn2)OCO4)cc1`, the Potency was 2.81 µM (active).
As to `COCCn1c(C)cc(C(=O)COC(=O)c2cccnc2SC)c1C`, the Potency is 2.23 µM (active).
With `O=C(CSc1nnc(Cc2ccccc2)o1)Nc1ccc(Br)cn1`, the “activation” value is -11.1% (inactive).
As for `O=C(CSc1nnc(-c2csc3c2CCCC3)o1)Nc1ccccc1`, the Potency is 575 nM (active) and 561 nM (active).
Still for that read-out and setting: the same measure for `COc1ccc(-c2coc3cc(O)cc(O)c3c2=O)cc1`: 9.96 µM (active); for `CN(C)c1ccc(N=Nc2ccc(/C=C/c3ccnc4ccccc34)cc2)cc1`: 4.45 µM (active); for `CCOc1ccc2oc(C(=O)Nc3nccs3)c(C)c2c1`: 2.23 µM (active).
Regarding `CCOC(=O)c1c(C)[nH]c(C(=O)NNC(=O)c2ccccc2F)c1C`, the Potency is 12.5 µM (active).
Regarding `COc1ccc(/C=C2\Oc3ccccc3C2=O)cc1`, the Potency is 0.996 µM (active).
For the compound `COc1ccc(-c2cc3cc4c(cc3cn2)OCO4)cc1`, the Potency was 1.77 µM (active).
In the case of `C[C@@H]1CC2[C@@H]3CCC4=CC(=O)C=C[C@]4(C)[C@@]3(F)[C@@H](O)C[C@]2(C)[C@@]1(O)C(=O)NCCCCCCOC[C@H]1O[C@@H](n2cnc3cc(Cl)c(Cl)cc32)[C@@H]2OC(C)(C)O[C@@H]21` (stereo partly drawn), the Potency is 2.29 µM (active).
Same read-out and setting: the same measure for `COc1ccccc1/C=C/c1nc2ccccc2o1`: 3.53 µM (active); for `Cc1nc(Nc2nc3ccccc3o2)nc2c1CCCC2`: 0.706 µM (active).
`O=C(NC1CCCC1)c1cc(-c2cccs2)on1`: the Potency is 15.8 µM (active).
Consider `O=C(NCc1cccs1)c1cc(-c2ccccc2)on1`, for which the Potency was 11.5 µM (active) and 7.06 µM (active).
On to `Cc1nc2cc(-c3ccccc3)nn2c(N)c1-c1ccccc1`, for which the Potency was 0.629 µM (active).
As for `O=C(CSc1nnc(-c2cccc(Cl)c2)o1)Nc1ccc2c(c1)OCCO2`, the Potency is 15.8 µM (active).
`Fc1ccc2cc(CCO[C@H]3CCCCO3)ncc2c1`: the Potency was 3.97 µM (active).
With `CCn1c(=O)n(CC)c2cc(S(=O)(=O)N3CCCCC3)c(C)cc21`, the “activation” value was 26.9% (inactive).
With `CN(C)c1ccc(C=Nc2cncc3ccccc23)cc1`, the Potency is 0.889 µM (active).
In the case of `CC(=O)Oc1ccc(-c2nc(-c3ccccc3)no2)cc1`, the Potency is 2.81 µM (active).
With `O=C1CCCC(=NNC(=O)c2cc3ccccc3cc2O)C1`, the Potency is 15.8 µM (active).
Consider `Cc1sc(NC(=O)c2ccco2)c(C(c2cccnc2)N2CCN(c3ccc(F)cc3)CC2)c1C` (stereo not drawn), for which the “activation” value was -16.3% (inactive).
